Measured values published in the supplement of paper PMC6555819.

Test system: VDR:RXRa (NR concentration 270 nM, RXRa partner concentration 90 nM)
Assay: PBM binding z-score (relative to random genomic background probes); higher = stronger binding; sequences stand for … in GC…GCGATTGACAGCGTAGAATGAAGG
Protocol: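 Protein-binding microarray (Agilent 4x180K custom design, double-stranded 60-nt probes: 5' GC cap, 34-nt variable region, 24-nt constant primer region; full probe sequence given). Purified or IVT nuclear receptor:RXRα heterodimers (3:1 NR:RXRα, mostly 270:90 nM) or homodimers were incubated for 1 h in PBS with 2% milk and no ligand, then detected with Alexa488 antibodies. Fluorescence from o1-orientation probes (~5 replicates averaged) was converted to z-scores against 500 random hg19 background probes. Variable regions are seed direct-repeat (DR0–DR5) sites, all their single-nucleotide variants and half-site ablations.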

Row | Sequence | PBM binding z-score
1 | CTACCAAGGTGAACAAGGGCGTTGATTACTATTC | 4.73
2 | GCTGCTAGGTCAGATTGGTCAGCTAACGGGTACG | 0.624
3 | ATATGTAGGTTACATCCCGGTCATTCAGGCTATG | 1.79
4 | CCTACTGGGCCAAAGGTCATTGGTTCCAATGCTC | 4.8
5 | CGTCAAAGTTGAAGGTAACGTAACAGAAAGCAGC | -0.0741
6 | GCTAGTTGGTCAGTAAAAGCTCACACACCGGTCG | -0.481
7 | GCAGACAGGTAAAACGCAGGTAACTCAGGGTGGC | -0.484
8 | CCTACTGGGACAAGGTCATTGATCAGTCAAAGCA | 3.48
9 | TCTGCTAGGTCAACGATGGTAAGCTAATCTGCTA | 1.82
10 | CCTTACGGGTCACTCCAGGCTATAGCATCGGAGT | 2.98
11 | ACAGACAGGTGATCAAGGTAACTCAGGCTATCAT | 0.483
12 | CCGACTGGGGCAGAAGGTTACCATAAGCCAGCCC | -0.302
13 | ATATGTAGGTTACATCCGGGTCGTTCAGGCTATG | 2.52
14 | TCATATAGGTAAAAGGTGAATGTCGGTGTGGTAA | 1.44
15 | CCGACTGGGGCATAAGGATACCATAAGCCAGCCC | -0.657
16 | TAGCCTAGGTCATGGGCCAGTATCCCACGCGAAC | 1.76
17 | ATCTCTAGGTAACCAAGGTCAGTGAATGCCGAAC | 3.67
18 | GGAACGAGGGCAAAATTGATAGCATCTGTCGACG | 0.352
19 | CCGACTGGGGCAGAGAGGTTACCATACCATCCGG | 1.73
20 | CAAACTAGGTCAGGAAAGGTCAAAGTCGAATGAC | 6.31

Row | Sequence | PBM binding z-score
21 | GATAGCAGGCCATTTGGGTCACTCAATGACGGGC | 1.07
22 | TGAATGAGGTTATAAGATCAGGGATCGTTGCAAA | 0.956
23 | CGTCCAAGGTCCGCAGGTCAGTGAAAGCGACGTG | -0.111
24 | ATACCAAGGTGGTCGTGAGGTCGTTGATACTAAC | 2.79
25 | CCTTACCGGTCACTCCAGGTTATAGCATCGGAGT | 1.46
26 | TCTAGTTGGTCAAAAGTCACACACTCGAAATGCG | 1.21
27 | CGTCAAAGTTCAACTAAGGTAAGGTAAAGCACGC | 4.17
28 | CGAACTAGGTCAGAACGGGACAGTGAAGGATGAT | 0.281
29 | CCTACTGGGCAATTCAGAGGTCATTGATCATATG | 3.49
30 | TAGCCTAGGTCATGCGGGGCAGTATAGTGTCGGC | 4.22
31 | CGAACTAGGTCAAAGGTCAAAGTCGAGCCAACCA | 6.78
32 | TAGCCCAGGTCATTCAGGGGCCAGTATAGAAAGC | 3.65
33 | ATCTCTAGGTAAGACTCAGTTCAGTGGAGAACGC | 0.529
34 | TCTTGTAGATCAAGCAGGTTAAGAACGCCTGAGT | 0.768
35 | CCTACTGGGCCATCAGATCATTGATATCAACGTT | -0.181
36 | ATAGACAGGTGAGTGAAGGTAACTCAGCTGGACG | 0.0461
37 | TCATGTAGGTAAAGGTGAAAGTCGAACGATATGA | 1.11
38 | TCATGTAGGTAAAAGGTGAAAGTCGGTGTGGTAA | 1.57
39 | CCTTACGGGTCACTGTCAGGTTATAGCATTTGGA | 3.87
40 | CTACCAAGGTGAACAAGGTCGTCGATTACTATTC | 5.98
